Test results taken from PubChem BioAssay (NCI).
Where “and” joins values, the source holds several entries; their conditions need not be identical. Equal entries are not always repeated. This is part of a sample that, as a whole, favours compounds with a hit. Of some 79,000 tested, about 15% had one in any assay. A structure can be active in one record and inactive in another. Calls of active or inactive are those of the source. No stated cut-off is given here; in the data, active means growth inhibition above about 70%; inactive means the rest.

Assay: NCI Yeast Anticancer Drug Screen. Data for the mlh1 rad18 strain (AID 175)
Details: S. cerevisiae mlh1 rad18 strain growth inhibition, stronger effect = higher value
Experimental: Growth inhibition of yeast strains with defined genetic alterations is measured as a screen for potential anti-cancer activity. Selected strains with alterations in DNA damage repair or cell cycle control were exposed to compounds and growth inhibition was measured relative to vehicle treated controls. The strain used in this assay is mlh1 rad18

[1] = at 5.0 µM (retest, dose inferred, filed as 0.5)
[2] = at 50.0 µM (retest, dose inferred, filed as 5.0)

Row | SMILES | growth inhibition [1] | growth inhibition [2] | growth inhibition (at 50.0 µM)
1 | CCc1nc(N)nc(N)c1-c1ccc(Cl)c(N=[N+]=[N-])c1 | 65% (inactive) | 62% (inactive) | -1.7% (inactive) and 27.7% (inactive)
2 | O=C(OCC(OC(=O)c1ccccc1)C(OC(=O)c1ccccc1)C(OC(=O)c1ccccc1)C(OC(=O)c1ccccc1)c1nn[nH]n1)c1ccccc1 (configuration not stated) | 60% (inactive) and 26% (inactive) | 74% (active) and 81% (active) | 89.2% (active) and 90% (active)
3 | CC(O)CN1CCN(CC(C)O)CC1.[I][Pt+2][I] (configuration not stated) | -2% (inactive) | 16% (inactive) | 92.7% (active)
4 | CN(C)C(=Nc1nc(=[N+](C)C)ss1)N(C)C | 15% (inactive) | 13% (inactive) | 81.8% (active)
5 | O=C1OC(CN2CCOCC2)CN1/N=C/c1ccc([N+](=O)[O-])o1 (configuration not stated) | 13% (inactive) | 76% (active) | 75.7% (active) and 34.3% (inactive)
6 | Cc1ccc(S(=O)(=O)NC2CCCCCCC2)cc1 | 40% (inactive) | 99% (active) | 82.8% (active)
7 | Cc1cc(=O)[nH]c2ccc(Cc3ccc(N)cc3)cc12 | 21% (inactive) | 22% (inactive) | 11.8% (inactive) and -1% (inactive)
8 | OC(CN1CCCC2CCCCC21)c1cc2ccccc2c2ccccc12 (configuration not stated) | 13% (inactive) and 2% (inactive) | 99% (active) | 99.2% (active) and 99% (active)
9 | CCN(CC)Cc1cc2c(cc1O)CC[C@@H]1[C@@H]2CC[C@]2(C)C(=O)CC[C@@H]12 | 38% (inactive) | 81% (active) | 71.3% (active) and 20.9% (inactive)
10 | N#CCCC(CCC#N)(CCC#N)C(=O)c1ccccc1 | 20% (inactive) | 12% (inactive) | 20.2% (inactive) and 26.8% (inactive)
11 | Fc1ccc(/C=C2\COCC3=C2NC(=S)NC3c2ccc(F)cc2)cc1 (configuration not stated) | 26% (inactive) | 98% (active) | 90.7% (active)
12 | Oc1c(Cl)cc(Cl)c(Cl)c1Cl | 4% (inactive) and 7% (inactive) | 92% (active) and 96% (active) | 93.8% (active) and 98.7% (active)
13 | CC1(C)C(c2ccccc2)=Nc2ccccc21 | -5% (inactive) | 46% (inactive) | 86.2% (active)
14 | CCOC(=O)C1=C(C(=O)c2ccc(OC)cc2)C(c2c(Cl)cccc2Cl)C(C(=O)c2ccc(OC)cc2)=C(C(=O)OCC)N1 | 6% (inactive) | 0% (inactive) | 81.8% (active)
